Only some compounds are listed: those with a hit (about 5.3% of all), similar ones and a draw of the others.
CtBP-E1A blk: qHTS Assay for Inhibitors of the CtBP/E1A Interaction | CtBP / adenovirus E1A interaction (AlphaScreen) | AlphaScreen GST-E1A/His-CtBP binding, 1536-well; active compounds read low | activity change, % (no concentration beside the values) | hit rate 0.49% among 340,000 | AID 651724, 2012; in the data active means activity change below about -65%; inconclusive means mostly about -30% to -63%; further: on the % scale 0 is the no-effect control and ±100 the full control effect
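Steps: dispense buffer (Tris pH 8.0, NaCl 300 mM, TCEP 1 mM, BSA, Tween 20); add 5X protein mix (GST-E1A, His-CtBP, 125 nM each); pin 23 nL compound; 2 h at 37 °C, dark; add 5X beads (50 ug/mL); 1 h; read.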
TDP1 block: qHTS Assay for Inhibitors of Tyrosyl-DNA Phosphodiesterase (TDP1); Potency, µM (doses to about 130 µM), without a hit: at the highest dose activity change, negative = inhibition, usual class: inhibitors; AID 485290, 2010; hit rate 0.28% among 350,000; Tyrosyl-DNA phosphodiesterase 1 (Homo sapiens), Q9NUW8; recombinant TDP1, AlphaScreen DNA substrate cleavage; further: potency means the concentration at half of the fitted maximal effect; on the % scale 0 is the no-effect control and ±100 the full control effect; nearly all actives have a fitted effect of over 40% in size
Target sequence (Q9NUW8 whole entry, looked up): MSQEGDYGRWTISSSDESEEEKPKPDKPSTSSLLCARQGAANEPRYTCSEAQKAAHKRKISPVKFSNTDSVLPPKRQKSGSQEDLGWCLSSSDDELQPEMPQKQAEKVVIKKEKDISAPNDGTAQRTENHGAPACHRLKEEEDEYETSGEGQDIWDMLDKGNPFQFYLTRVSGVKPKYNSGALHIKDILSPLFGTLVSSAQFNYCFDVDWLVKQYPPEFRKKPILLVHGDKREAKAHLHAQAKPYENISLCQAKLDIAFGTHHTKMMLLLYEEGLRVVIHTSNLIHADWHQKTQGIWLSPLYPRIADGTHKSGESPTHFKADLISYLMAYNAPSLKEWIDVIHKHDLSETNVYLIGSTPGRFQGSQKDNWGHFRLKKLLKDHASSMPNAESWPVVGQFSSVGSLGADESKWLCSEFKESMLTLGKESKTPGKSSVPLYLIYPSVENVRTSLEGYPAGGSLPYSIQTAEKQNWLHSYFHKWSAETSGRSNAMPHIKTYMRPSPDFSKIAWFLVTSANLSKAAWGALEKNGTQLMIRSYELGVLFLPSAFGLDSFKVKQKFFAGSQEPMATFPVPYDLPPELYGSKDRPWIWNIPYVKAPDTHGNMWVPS
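Signal: AlphaScreen proximity between streptavidin donor and anti-FITC acceptor beads on intact substrate. Reaction: Tdp1 1 nM, substrate 15 nM final, 5 min RT after 15 min compound preincubation.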
Six1-Eya2 blk: qHTS Assay for Inhibitors of the Six1/Eya2 Interaction | AlphaScreen GST-Six1/His-Eya2 binding, biochemical; active compounds read low | Homeobox protein SIX1 (Homo sapiens) + Protein phosphatase EYA2 (Homo sapiens), … | AID 651725, 2012 | activity change, % (concentration not given with the values) | hit rate 0.56% among 360,000; in the data active means activity change below about -65%; inconclusive means mostly about -30% to -63%; further: on the % scale 0 is the no-effect control and ±100 the full control effect
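AlphaScreen with GST-Six1 and His-Eya2 (5X mix: 250 nM and 500 nM), glutathione donor and nickel acceptor beads; buffer 50 mM Tris pH 8.0, 300 mM NaCl, 1 mM TCEP; 1 h at 37 C in the dark.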
JMJD2A Tudor inh: qHTS Assay for Inhibitors of JMJD2A-Tudor Domain. Lysine-specific demethylase 4A (Homo sapiens), O75164. AlphaScreen JMJD2A-Tudor / H3K4me3 peptide binding. Potency, µM (highest dose often 114 µM), for inactives: at the highest dose activity change, negative = inhibition, actives largely listed as inhibitors. hit rate 4.4% among 390,000. AID 504339, 2011; further: potency means the concentration at half of the fitted maximal effect; on the % scale 0 is the no-effect control and ±100 the full control effect; nearly all actives have a fitted effect of over 50% in size
HP1b chromo inh: HTS for Inhibitors of HP1-beta Chromodomain Interactions with Methylated Histone Tails; Chromobox protein homolog 1 (Homo sapiens), P83916; AlphaScreen HP1-beta / biotin-H3K9me3 peptide binding; Potency, µM (titrated, usually from 114 µM), for inactives: at the top dose activity change, negative = inhibition, hits mostly inhibitors; hit rate 0.56% among 390,000; further: potency means the concentration at half of the fitted maximal effect; nearly all actives have a fitted effect of over 70% in size
Target sequence (P83916 whole entry, looked up): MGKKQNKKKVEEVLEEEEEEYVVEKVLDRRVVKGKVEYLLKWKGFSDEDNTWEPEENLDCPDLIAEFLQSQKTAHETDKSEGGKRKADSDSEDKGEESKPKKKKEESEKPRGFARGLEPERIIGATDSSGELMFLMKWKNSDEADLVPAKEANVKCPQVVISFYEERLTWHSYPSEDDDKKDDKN
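HP1-beta protein (50 nM final) preincubated 30 min at room temperature with biotinylated H3(1-18)K9me3 peptide (50 nM) in PBS pH 7.4, 0.01% Tween-20, then compound added for 30 min. AlphaScreen streptavidin donor/nickel chelate acceptor beads (10 ug/mL final), 30 min dark, luminescence read.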
BAZ2B inh: qHTS Assay for Inhibitors of BAZ2B. Bromodomain adjacent to zinc finger domain protein 2B (Homo sapiens), Q9UIF8. AlphaScreen BAZ2B-H3K14Ac peptide displacement. Potency, µM (top dose mostly 114 µM), for the others: top-dose activity change, negative = inhibition, hits mostly inhibitors. hit rate 4.4% among 360,000. AID 504333, 2011; further: potency means the concentration at half of the fitted maximal effect; on the % scale 0 is the no-effect control and ±100 the full control effect; nearly all actives have a fitted effect of over 60% in size
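In this displacement format the biotinylated H3(5-23) peptide acetylated at Lys14 serves as ligand at 50 nM, with BAZ2B at 50 nM in PBS pH 7.4 containing 0.01% Tween-20. Donor and acceptor beads are 10 ug/mL final.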
Numbers without * were called inactive; ? = inconclusive; . = not tested or not shown; [ ] = remark or other dose. Unless noted, the call rests on the fitted dose curve; in most records, active means well fitted inhibition curve with a large enough effect; inconclusive means small, poorly fitted or top-dose-only effect; inactive means no such curve, though single readings can be large or run the other way.

SMILES	CtBP-E1A blk	TDP1 block	Six1-Eya2 blk	JMJD2A Tudor inh	HP1b chromo inh	BAZ2B inh
CCN(CC)CCCNC(=O)Cn1nc(C)n2c(cc3sccc32)c1=O	.	-6.8%	.	-10.5%	16.0%	0.8%
CCOC(=O)CSc1nc(N)c(C#N)c(-c2ccc(OCC)cc2)c1C#N	-0.4	4.0%	3.7	-10.4%	20.0%	-4.2%
COc1ccc(C)cc1NC(=O)N(Cc1ccc(C)o1)C1CCN(C(C)=O)CC1	.	3.7%	.	-14.2%	6.2%	-24.4%
Cc1cccc(N2CCN(C(=O)Cn3ncc4c3-c3cc(C)ccc3OC4)CC2C)c1 (stereo not drawn)	.	2.9%	.	?	-9.0%	31.6µM*
CCOc1ccc(N)c(SSc2cc(OCC)ccc2N)c1	.	.	?	12.6µM*	17.8µM*	31.6µM*
Fc1ccccc1N1CCN(C2CCN(Cc3c[nH]c4ccccc34)CC2)CC1	18.1	0.0%	-0.6	-6.1%	22.6%	0.5%
CCCCN1C(=O)c2ccccc2NC1c1ccc(OC)c(COc2ccc(NC(C)=O)cc2)c1 (stereo not drawn)	.	-3.1%	.	-34.0%	.	.
CCCCNC(=O)CCCCCn1c(=O)[nH]c2ccccc2c1=O	.	7.0%	.	-4.0%	40.1%	5.1%
Cc1cc2cc(CN(CCN(C)C)C(=S)NCc3ccco3)c(=O)[nH]c2cc1C	-3.0	1.2%	-10.1	?	-23.5%	70.8µM*
COc1cccc(CN2CCN(Cc3ccco3)CC2)c1	-0.7	.	-5.9	7.94µM*	?	50.1µM*
CC(/C=N/n1c(-c2ccccc2)n[nH]c1=S)=C\c1ccco1	3.4	12.4%	-11.5	50.1µM*	-19.6%	50.1µM*
C#CCOCCOCCOCCNc1nc(N2CCN(C(=O)C(CCC(=O)O)n3cc(C(N)CC(C)C)nn3)CC2)nc(N2CCN(C(=O)C(Cc3cc4ccccc4[nH]3)n3cc(C(N)Cc4ccc(O)cc4)nn3)CC2)n1 (stereo not drawn)	-25.6	7.7%	-26.1	56.2µM*	9.2%	44.7µM*
Cc1c(Cc2ccccc2)sc(NC(=O)/C=C/c2cccc3ccccc23)c1C(N)=O	4.8	0.0%	-0.4	39.8µM*	-3.2%	-11.3%
COc1ccc(/C(O)=C2\C(=O)C(=O)N(CCN(C)C)C2c2cc(OC)c(OC)c(OC)c2)c(C)c1 (stereo not drawn)	21.7	-0.5%	5.6	-31.2%	5.3%	79.4µM*
CN(C)CCN(C(=O)CN1C(=O)c2ccccc2C1=O)c1nc2cc3c(cc2s1)OCO3	3.7	9.7%	-13.3	-29.4%	4.7%	89.1µM*
CC1CCN(CCCNC(=O)c2cc(Sc3ccc(F)cc3)nc3ccccc23)CC1	.	10.4%	.	-28.7%	-7.1%	-4.3%
COc1ccc(CCNC(=O)Cc2c(C)c3cc4c(C)coc4cc3oc2=O)cc1OC	.	4.7%	.	?	34.5%	2.2%
O=C1CSC(=S)N1N1C(=O)c2cccc([N+](=O)[O-])c2C1=O	.	2.82µM*	.	.	.	?
CCOc1ccc(/C=N/Nc2ccc(Cl)nn2)c(O)c1	-29.9	-1.0%	-22.2	-15.5%	20.6%	4.6%
CC(C)[C@H](NS(=O)(=O)c1cccc(Cl)c1)C(=O)OCC(=O)NC(=O)CN1CCCC1=O	.	25.1µM*	-5.5	-25.5%	-2.7%	?
NNC(=O)c1ccc(CSc2n[nH]c(=O)[nH]c2=O)cc1	-27.9	44.7µM*	-3.0	-12.0%	11.4%	-14.6%
Cc1ccc(C2CC(=O)NC(SCc3ccccc3)=C2C#N)cc1 (stereo not drawn)	0.0	-2.4%	14.5	89.1µM*	-10.2%	-11.7%
CNC(=O)COc1ccc(S(=O)(=O)N2CCCC2)cc1	9.7	2.2%	-6.8	11.2µM*	-14.2%	-3.0%
O=[N+]([O-])c1ccc(-c2nn(-c3ccccc3)cc2/C=N/n2c(-c3cccs3)n[nH]c2=S)cc1	4.7	.	-0.2	-22.1%	33.1%	0.9%
O=[N+]([O-])c1c(NCCCO)cc(Sc2nc3ccccc3s2)c2nonc12	0.0	5.9%	?	56.2µM*	4.6%	-0.1%
SMILES	CtBP-E1A blk	TDP1 block	Six1-Eya2 blk	JMJD2A Tudor inh	HP1b chromo inh	BAZ2B inh
CCCN(C(=O)c1c(C)oc2ncnc(N3CCOCC3)c12)c1ccc(Cl)c(Cl)c1	.	-5.9%	.	2.0%	24.0%	2.9%
c1ccc(-c2csc3nnc(SCc4ccc5c(c4)OCO5)n23)cc1	-0.8	4.3%	-2.6	20µM*	-4.8%	-29.5%
O=C(C1CCC1)N1CCCc2cc(S(=O)(=O)N3CCN(c4cccc(Cl)c4)CC3)ccc21	.	1.1%	.	-9.7%	25.3%[57 µM]	2.9%
Cc1ccc(S(=O)(=O)c2nnn3c2nc(N(C)Cc2ccccc2)c2cc(Cl)ccc23)cc1C	.	2.0%	.	0.4%	55.0%	3.7%
CC(C)(C)NC(=O)C(=O)NNC(=O)c1cccc(F)c1	?	4.6%	-20.7	10µM*	1.9%	?
O=C(Nc1c(C(=O)O)[nH]c2ccc(F)cc12)c1cccc(C(F)(F)F)c1	-14.4	.	-25.2	79.4µM*	?	-37.6%
OCCN1CCN(C(=S)c2ccc(Cl)cc2)CC1	-2.7	-1.1%	9.5	-25.8%	?	5.7%
Cc1ccc(C)n1-c1ccc(N(C)C)cc1	-16.9	10.5%	?	50.1µM*	?	25.1µM*
C#CC(C)(CC)NC(=O)c1cc2c(n(-c3ccc(Cl)cc3)c1=O)CC(C)(C)CC2=O (stereo not drawn)	.	3.2%	.	-10.8%	21.5%	-11.6%
CCOc1ccccc1CNC(=O)CCCn1nc(C)c2sc3ccccc3c2c1=O	.	0.0%	.	-1.3%	53.1%	-4.0%
CCOc1ccc(S(=O)(=O)NCCc2csc3nc(-c4ccc(F)cc4)nn23)cc1	.	2.6%	.	-4.2%	23.0%	3.5%
C/C=C(/C)C(=O)Nc1cccc(C2=NOC3(C2)C[C@H](C(N)=O)N(C(=O)c2ccc(Cl)cc2)C3)c1 (stereo partly drawn)	1.4	-2.4%	-0.4	-13.1%	37.9%	-6.4%
CCOCCCn1c(SCC(=O)OCC)nc2c(sc3ccccc32)c1=O	.	-0.5%	.	9.0%	91.5%	5.6%
COc1ccc(CN2CCN(Cc3c[nH]c4ccccc34)CC2)cc1	-13.6	.	-6.3	0.794µM*	35.5µM*	20µM*
CCc1ccc(NC(=O)C(=O)NCC(c2cccnc2)N2CCN(c3ccc(F)cc3)CC2)cc1 (stereo not drawn)	.	1.3%	.	-16.4%	32.2%	5.8%
Cc1ccc(-c2nn(-c3cccc(F)c3)cc2CN2CCN(c3ccccn3)CC2)o1	-16.1	4.8%	?	35.5µM*	?	50.1µM*
CSCc1cc(N2CCCC2)nc(-c2ccccc2)n1	13.3	5.9%	22.9	-11.5%	48.1%	-10.5%
CC(=O)c1ccc(NC(=O)c2ccc(-c3nc(COc4ccc(C)cc4)c(C)o3)cc2)cc1	.	0.0%	.	-8.6%	44.7µM*	-21.0%
O=c1n(Cc2ccc(F)cc2Cl)c2ccccc2c2nc(-c3ccccc3)nn12	.	-2.5%	.	-7.7%	10.2%	-9.2%
